Experimental data published in PubChem BioAssay (NCATS).
Records with an inconclusive call do not appear. Values without a mark were called inactive. Calls follow the shape of the dose curve; as a rule, active = well fitted inhibition curve with a large enough effect; inconclusive = small, poorly fitted or top-dose-only effect; inactive = no such curve, though single readings can be large or run the other way.

Target: Retinaldehyde dehydrogenase 3 (Homo sapiens) (UniProt P47895)
Test: qHTS for Inhibitors of the Aldehyde Dehydrogenase Family (ALDH1A3) Primary screen (AID 2061315);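 also: plate controls were DMSO vehicle for no effect and reference inhibitor for full effect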
Conditions: ALDH inhibition qHTS; series mostly up to 56 µM; activity change, negative = inhibition: at the top concentration

SMILES | activity change, negative = inhibition
Cc1cc2c(s1)c1cnn(Cc3ccccc3Br)c(=O)c1n2C | 19.6%
Cc1cc(N2C(=O)c3ccccc3C2=O)no1 | -7.65%
COc1cccc(C2c3c(ncn(-c4ccc(C(C)(C)C)cc4)c3=N)Oc3ccc4ccccc4c32)c1 (configuration not stated) | -2.03%
Cc1ccc(S(=O)(=O)Nc2ccc(OC(F)(F)F)cc2C(=O)Nc2nc(-c3ccccc3)cs2)cc1 | 2.03%
COc1ccc2c(c1)Oc1ncn(CCN3CCOCC3)c(=N)c1C2c1ccc(OC)c(OC)c1 (configuration not stated) | 1.09%
CCOc1ccc(CCNC(=O)c2cccc(C(=O)c3ccccc3)c2)cc1OCC | -5.18%
CCN(CC)CCCC(C)n1c(-c2ccccc2)nc2c(NCc3ccccc3)nc(C)nc21 (configuration not stated) | 8.28%
COc1cc(Cl)ccc1C(=O)Nc1nc(-c2ccccc2)cs1 | -7.08%
O=C1c2ccccc2C(=O)N1c1nccs1 | -11%
N#Cc1c(-c2ccco2)no[n+]1[O-] | -3.7%
O=S(=O)(c1ccc(Br)cc1)N1CCN(S(=O)(=O)c2ccc3c(c2)OCCO3)CC1 | 1.75%
COc1ccc2nc(-c3ccc(F)cc3Cl)sc2c1 | -6.17%
CCCn1ncc(CN2CCCC(C(=O)c3cccc(OC(C)C)c3)C2)c1C (configuration not stated) | 7.37%
O=C(NCc1ccccc1)Nc1nnc(-c2ccncc2)s1 | 0.207%
Oc1cccc2cc(-c3ccncc3)cnc12 | -10.8%
CC(=O)O[C@@H]1c2c3c(cc(O)c2C(=O)O[C@@H]1C)O[C@@]1(C)[C@@H](O)C[C@H]2C(C)(C)C(=O)C=C[C@]2(C)[C@@H]1C3 | 9.36% [at 28 µM]
CC(C)(C)OC(=O)Cc1nnc(-c2nc3ccccc3[nH]2)o1 | 17.2%
